KinaseGlo FLuc: blocks Kinase-Glo luciferase, a counter-screen artifact. Q27757. Kinase-Glo luciferase, ATP luminescence, 8 min. Potency, µM (top dose mostly 38.3 µM), usual class: inhibitors. hit rate 0.28% among 200,000. AID 1379; active means well fitted inhibition curve with a large enough effect; inconclusive means small, poorly fitted or top-dose-only effect; further: nearly all actives have a fitted effect of over 60% in size
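Light output from Kinase-Glo luciferase with luciferin and 10 uM ATP in 50 mM imidazole pH 7.2, KCl, MgCl2, Tween 20, BSA; compound pin-delivered, 8-min ambient incubation, then luminescence read.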
PNC assembly inh: inhibitors of perinucleolar compartment assembly; hit rate 3.1% among 140,000; activity change (PNC), negative = inhibition, % at 10 µM; PC3M PTB-GFP, PNC prevalence imaging, 16 h; hits give low values;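 active means readout at or below -70, meaning at least 70% loss of cells showing the perinucleolar compartment, a nuclear body marking cancer cells; inconclusive means readout between -30 and a set limit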
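PC3M cells stably expressing PTB-GFP, 750–1000 cells/well, treated 16 h at 37 °C with compound (23 nl of library stock), in duplicate. After paraformaldehyde fixation and Hoechst stain, imaged at 20x; PNC prevalence scored by image analysis.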
ALDH1A1 block: inhibitors of human aldehyde dehydrogenase 1A1; P00352; Purified ALDH1A1, NADH fluorescence, propionaldehyde substrate; Potency, µM (titrated, usually from 75.3 µM), hits mostly inhibitors; hit rate 7.3% among 220,000
HPGD inh: inhibitors of human 15-hydroxyprostaglandin dehydrogenase (HPGD); P15428; purified HPGD, NADH fluorescence kinetic, PGE2 substrate; Potency, µM, hits mostly inhibitors; hit rate 4.3% among 150,000
Target sequence (P15428 whole entry, looked up): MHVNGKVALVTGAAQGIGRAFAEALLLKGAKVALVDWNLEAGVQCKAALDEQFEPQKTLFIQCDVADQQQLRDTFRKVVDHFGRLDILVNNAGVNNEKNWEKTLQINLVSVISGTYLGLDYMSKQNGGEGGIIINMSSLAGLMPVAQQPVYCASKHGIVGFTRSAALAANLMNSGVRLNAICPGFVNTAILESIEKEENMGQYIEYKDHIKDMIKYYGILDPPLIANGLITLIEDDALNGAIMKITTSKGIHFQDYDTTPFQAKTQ
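NADH formation kinetics: reaction with 30 uM PGE2 and 1 mM NAD+ (final), 20 nM enzyme, Tris-HCl pH 8 with Tween 20, after 15 min compound preincubation at room temperature. Fluorescence change, last versus first of five reads.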
LMNA splice mod: LMNA splicing modulation. Potency, µM (doses to about 46.1 µM), usual class: inhibitors. HeLa LMNA splicing GFP/RFP minigene ratio, 48 h. hit rate 0.01% among 200,000; active means well fitted inhibition curve with a large enough effect in the signal ratio, with a control signal flat, not every such curve was filed as active; inconclusive means small, poorly fitted or top-dose-only effect, or effect the other way, or a change in a side signal; the % refers to the signal ratio
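S3 HeLa stable clones carrying a lamin A-EGFP splicing minigene plus DsRed2 were seeded at 600 cells/well in Opti-MEM with 2% FBS, pin-dosed and incubated 48 h at 37°C. Acumen cytometry (488 nm) gave the GFP/RFP total-intensity ratio.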
A number is an active result; [ ] = remark or other dose. The list is not random: actives were taken first. Their share in the collection is about 10%. Unless noted, the call rests on the fitted dose curve; in most records, active means well fitted inhibition curve with a large enough effect (not every such curve was filed as active); inconclusive means small, poorly fitted or top-dose-only effect, or another doubt; inactive means no such curve, though single readings can be large or run the other way.

For CC(C)N1C(=O)CC(Nc2ccc(N3CCOCC3)cc2)C1=O (stereo not drawn) the results were KinaseGlo FLuc inactive, PNC assembly inh inactive, ALDH1A1 block inconclusive, HPGD inh inactive and LMNA splice mod inactive.
`CCCS(=O)(=O)N1CCN(Cc2ccccc2OCC)CC1` gave KinaseGlo FLuc inactive, PNC assembly inh -85.2, ALDH1A1 block inactive, HPGD inh inactive and LMNA splice mod inactive.
For COc1ccc(NC(=O)c2cc(-c3cc(C)ccc3O)n[nH]2)cc1Cl the results were KinaseGlo FLuc inactive, PNC assembly inh inactive, ALDH1A1 block inactive, HPGD inh 3.2µM and LMNA splice mod inactive.
For O=C(O)c1ccc(N/N=C/c2ccc(C(F)(F)F)cc2)cc1 the results were KinaseGlo FLuc inactive, ALDH1A1 block inconclusive and LMNA splice mod inactive.
Screening COC(=O)n1c(=S)oc2cc(Cl)ccc21 returned KinaseGlo FLuc inactive, PNC assembly inh inconclusive, ALDH1A1 block 14µM, HPGD inh 22µM and LMNA splice mod inactive.
`O=C(CSc1nnc(COc2cccc3cccnc23)o1)N1CCCC1` gave KinaseGlo FLuc inactive, ALDH1A1 block inactive and LMNA splice mod inactive.
Screening CCc1cccc(Nc2c3c(nc4ncnn24)CCC3)c1 returned KinaseGlo FLuc inactive, ALDH1A1 block inactive and LMNA splice mod inconclusive.
Screening COc1cc(S(=O)(=O)N2CCN(Cc3ccc4c(c3)OCO4)CC2)c(C)cc1C returned KinaseGlo FLuc inactive, PNC assembly inh -119, ALDH1A1 block inactive, HPGD inh inactive and LMNA splice mod inconclusive.
Screening COCCNC(=O)c1ccc(N2CCCCC2)c(NS(=O)(=O)c2ccc(C)cc2)c1 returned KinaseGlo FLuc inactive, PNC assembly inh inactive, ALDH1A1 block 8.9µM, HPGD inh inactive and LMNA splice mod inactive.
Screening COc1cccc(C2=CC(c3ccc(OC)c(OC)c3)NC(=S)N2)c1 (stereo not drawn) returned ALDH1A1 block 14.1µM.
O=C(CCC(=O)c1cccs1)Nc1ccccc1F was read as KinaseGlo FLuc inactive, PNC assembly inh inactive, ALDH1A1 block inactive, HPGD inh inactive and LMNA splice mod inactive.
Screening Cc1cc2oc(=O)cc(CN3CCN(Cc4ccc5c(c4)OCO5)CC3)c2cc1C returned KinaseGlo FLuc inactive, PNC assembly inh inactive, ALDH1A1 block inactive, HPGD inh inactive and LMNA splice mod inactive.
O=C(CN1CCN(c2ccc(F)cc2)CC1)NCC1CCCO1 (stereo not drawn) was read as KinaseGlo FLuc inactive, PNC assembly inh inactive, ALDH1A1 block inactive, HPGD inh inactive and LMNA splice mod inactive.
C/C(=N\NC(=O)c1ccccc1NC(=O)c1ccc(Cl)cc1)c1ccncc1 was read as KinaseGlo FLuc 1.3µM, ALDH1A1 block inactive and LMNA splice mod inconclusive.
For Cc1ccc(N/N=C/c2ccc3c(c2)OCCO3)cc1Cl the results were KinaseGlo FLuc inactive, PNC assembly inh inconclusive, ALDH1A1 block 13µM, HPGD inh inconclusive and LMNA splice mod inactive.
For COCCOC(=O)c1c(C)oc2ccc(OC(=O)c3cccs3)cc12 the results were KinaseGlo FLuc inactive, PNC assembly inh -139.2, ALDH1A1 block inactive, HPGD inh inactive and LMNA splice mod inactive.
`Cc1ccc(CCNC(=O)C2CCN(S(=O)(=O)c3ccc4c(ccn4C)c3)CC2)cc1` gave LMNA splice mod inactive.
CC1(C)Cc2c(sc3[nH]c(=S)n(Cc4ccco4)c(=O)c23)CO1 was read as KinaseGlo FLuc inactive, PNC assembly inh inactive, ALDH1A1 block 5µM, HPGD inh 22µM and LMNA splice mod inconclusive.
COc1ccc(Cl)cc1NS(=O)(=O)c1ccc(OC)c(OC)c1 was read as KinaseGlo FLuc inactive, PNC assembly inh inactive, ALDH1A1 block 13µM, HPGD inh inactive and LMNA splice mod inactive.
Screening N#Cc1c(Cl)c(Cl)c2nnc(-c3ccc(Br)cc3)n2c1Cl returned KinaseGlo FLuc inactive, PNC assembly inh inactive, ALDH1A1 block inconclusive, HPGD inh 13µM and LMNA splice mod inactive.
For CC(NS(=O)(=O)c1ccccc1)C(=O)NCc1ccco1 (stereo not drawn) the results were KinaseGlo FLuc inactive, PNC assembly inh inconclusive, ALDH1A1 block 23.8µM, HPGD inh inconclusive and LMNA splice mod inactive.
Screening c1ccc([C@H](CCN2CCCC2)c2ccccn2)cc1 returned KinaseGlo FLuc inactive[7.66 µM], ALDH1A1 block inactive[13.5 µM] and HPGD inh inactive.
COc1ccc(N(CC(=O)Nc2ccc3c(c2)OCO3)S(=O)(=O)c2ccccc2)cc1 was read as KinaseGlo FLuc inactive and ALDH1A1 block inactive.
CCOC(=O)N1CCC(N2CC34C=CC(O3)C(C(=O)O)C4C2=O)CC1 (stereo not drawn) was read as KinaseGlo FLuc inactive, PNC assembly inh -108, ALDH1A1 block inactive, HPGD inh inactive and LMNA splice mod inactive.
For CC(=O)c1ccc(N2CCN(C(=S)Nc3cc(C)ccc3C)CC2)cc1 the results were KinaseGlo FLuc inactive, PNC assembly inh -90.2, ALDH1A1 block inactive, HPGD inh inactive and LMNA splice mod inactive.
`Cc1ccc(N2C(=O)CSC23C(=O)N(CC(=O)NCCc2ccccc2)c2ccccc23)cc1C` (stereo not drawn) gave LMNA splice mod inactive.
`CN(C)c1ncc2nc(-c3cc(F)cc(F)c3)c(=O)n(C[C@H]3CCCO3)c2n1` gave ALDH1A1 block inactive and LMNA splice mod inactive.
For CC1CCCCN1S(=O)(=O)c1coc(C(N)=O)c1 (stereo not drawn) the results were KinaseGlo FLuc inactive, PNC assembly inh inconclusive, ALDH1A1 block inactive, HPGD inh inactive and LMNA splice mod inactive.
Screening Cc1cc(C)nc(N(C#N)Cc2ccccc2)n1 returned KinaseGlo FLuc inactive, PNC assembly inh inactive, ALDH1A1 block 14.1µM, HPGD inh inactive and LMNA splice mod inactive.
O=C(NC(=S)Nc1cc(-c2nc3ccccc3[nH]2)ccc1Cl)c1ccc2c(c1)OCO2 was read as KinaseGlo FLuc inactive, PNC assembly inh inactive, ALDH1A1 block 8.9µM, HPGD inh 20µM and LMNA splice mod inactive.
`Cc1ccc(S(=O)(=O)N2c3ccccc3OCC2c2ccccc2)cc1` (stereo not drawn) gave KinaseGlo FLuc inactive, PNC assembly inh -100, ALDH1A1 block inactive, HPGD inh inactive and LMNA splice mod inconclusive.
Screening Cc1ccc2c(CSc3nc4ccccc4c(=O)n3CCCO)cc(=O)oc2c1C returned KinaseGlo FLuc inactive, PNC assembly inh inactive, ALDH1A1 block 13µM, HPGD inh inconclusive and LMNA splice mod inconclusive.
Screening CCN(CC)S(=O)(=O)c1ccc2oc(C(=O)N3CCCCCC3)c(C)c2c1 returned KinaseGlo FLuc inactive, PNC assembly inh inactive, ALDH1A1 block 13µM, HPGD inh 7.1µM and LMNA splice mod inconclusive.
For NCCn1c(-c2ccccc2)cc(C(=O)O)c1-c1ccccc1F the results were KinaseGlo FLuc inactive, PNC assembly inh -81, ALDH1A1 block inconclusive, HPGD inh inactive and LMNA splice mod inactive.
For O=C(CCS(=O)(=O)c1cccc2nonc12)N1CC(=O)N(CCc2ccccc2)C(=O)C1 the results were KinaseGlo FLuc inactive, PNC assembly inh inactive, ALDH1A1 block 28µM, HPGD inh inactive and LMNA splice mod inactive.
For Cc1ccc(C(=O)Nc2ccc(NC(=O)c3cccs3)cc2)cc1[N+](=O)[O-] the results were KinaseGlo FLuc inactive and ALDH1A1 block inactive.
`C[C@@](N)(Cc1ccc(O)c(O)c1)C(=O)O` gave KinaseGlo FLuc inactive, ALDH1A1 block inactive, HPGD inh inconclusive and LMNA splice mod inconclusive.
`COc1ccc(-c2c(C#N)c(N)nc3sc(C(=O)c4ccccc4)c(N)c23)cc1` gave KinaseGlo FLuc inactive, PNC assembly inh inactive, ALDH1A1 block 4µM, HPGD inh inconclusive and LMNA splice mod inactive.
For O=C(Cn1c(=O)c2cccn2c2ccc(F)cc21)N1CCN(c2ccccc2)CC1 the results were LMNA splice mod inactive.

Assay outcomes (PubChem BioAssay)
